Assay results: PubChem BioAssay
A number with no mark means an inactive call. For part of these data: Entries with a potency or affinity are not part of this list. Calls of active or inactive are those of the source. Unless noted, no rule for the calls is given here.

How the values were obtained:
[1] = antimalarial activity against Dd2 strain (AID 2302;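 active = growth inhibition above 50% at the single 2 µM test dose, taken to imply half-maximal potency below 2 µM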;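 also: 0% = DMSO untreated growth and 100% = chloroquine plus artemisinin killed control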); details: P. falciparum Dd2 in RBCs, LDH growth readout, 72 h; at 2 µM; hits give high values
[2] = human hepatoma cell viability loss – ATP luminescence, cytotoxicity control for P. falciparum antimalarial project, primary screen (AID 2303;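 active = inhibition above 50%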;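 also: 0% = DMSO wells and 100% = digitonin-killed cells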); details: HepG2 viability, 24-48 h, at 10 µM, hits give high values
[3] = biological target: L-lactate dehydrogenase (Plasmodium falciparum (isolate CDC / Honduras)) (UniProt Q27743); test: PfLDH activity inhibition – cell lysate, 3D7 strain, counter-screen for P. falciparum growth inhibition project (AID 2304);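 also: 0% = vehicle and 100% = reference inhibitor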; details: P. falciparum 3D7 crude extract, LDH APAD/NBT absorbance; at 2 µM; hits give high values
[4] = inhibition of 3D7 malaria parasite growth – strain 3D7 (AID 2306);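 also: 0% = DMSO wells and 100% = chloroquine plus artemisinin control wells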; details: P. falciparum 3D7 erythrocytic growth, LDH absorbance, 72 h; at 2 µM; hits give high values
[5] = biological target: Calcium-dependent protein kinase 1 (Plasmodium falciparum (isolate 3D7)) (UniProt P62344); test: PfCDPK1 kinase inhibitors, biochemical, TCAMS library (AID 1159585; cut-off not given, nearly all actives have IC50 up to about 0.98 µM;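 also: inhibitors leave more ATP so luminescence rises with inhibition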); details: recombinant PfCDPK1, Kinase-Glo ATP depletion luminescence
[6] = biological target: Plasmodium falciparum protein kinase 6 (PK6, PF3D7_1337100) (UniProt Q8IDW1); test: PfPK6 kinase inhibitors, biochemical, TCAMS library (AID 1159586); details: recombinant PfPK6, Kinase-Glo ATP depletion luminescence
[7] = biological target: Protein kinase 7 (PK7), Plasmodium falciparum 3D7 (PF3D7_0213400) (UniProt Q7YTF7); test: inhibition of Plasmodium PK7 catalytic activity – biochemical, TCAMS antimalarial set, Kinase-Glo luminescence (AID 1159587); details: recombinant PfPK7, Kinase-Glo ATP depletion luminescence
[8] = biological target: Calcium-dependent protein kinase 4 (Plasmodium falciparum (isolate 3D7)) (UniProt Q8IBS5); test: PfCDPK4 kinase inhibitors, biochemical, TCAMS library (AID 1159588; cut-off not given, nearly all actives have IC50 up to about 0.91 µM); details: recombinant PfCDPK4, Kinase-Glo ATP depletion luminescence
Calcium-dependent protein kinase 4 (Plasmodium falciparum (isolate 3D7)), sequence (Q8IBS5 whole entry, looked up): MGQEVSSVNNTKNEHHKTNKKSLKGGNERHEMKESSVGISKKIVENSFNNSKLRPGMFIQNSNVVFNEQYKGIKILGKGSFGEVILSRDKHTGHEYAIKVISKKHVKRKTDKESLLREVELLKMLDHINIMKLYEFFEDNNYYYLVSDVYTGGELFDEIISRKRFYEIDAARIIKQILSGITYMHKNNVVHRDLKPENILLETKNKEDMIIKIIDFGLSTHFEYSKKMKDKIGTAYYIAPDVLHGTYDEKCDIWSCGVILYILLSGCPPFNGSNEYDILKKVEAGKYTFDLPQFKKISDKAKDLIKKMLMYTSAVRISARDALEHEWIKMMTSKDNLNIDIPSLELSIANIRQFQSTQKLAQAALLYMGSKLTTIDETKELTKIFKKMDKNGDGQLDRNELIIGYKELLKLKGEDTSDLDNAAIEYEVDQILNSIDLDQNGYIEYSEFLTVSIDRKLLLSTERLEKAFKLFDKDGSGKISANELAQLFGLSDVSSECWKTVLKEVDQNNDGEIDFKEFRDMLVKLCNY

Protein kinase 7 (PK7), Plasmodium falciparum 3D7 (PF3D7_0213400), sequence (Q7YTF7 1-343): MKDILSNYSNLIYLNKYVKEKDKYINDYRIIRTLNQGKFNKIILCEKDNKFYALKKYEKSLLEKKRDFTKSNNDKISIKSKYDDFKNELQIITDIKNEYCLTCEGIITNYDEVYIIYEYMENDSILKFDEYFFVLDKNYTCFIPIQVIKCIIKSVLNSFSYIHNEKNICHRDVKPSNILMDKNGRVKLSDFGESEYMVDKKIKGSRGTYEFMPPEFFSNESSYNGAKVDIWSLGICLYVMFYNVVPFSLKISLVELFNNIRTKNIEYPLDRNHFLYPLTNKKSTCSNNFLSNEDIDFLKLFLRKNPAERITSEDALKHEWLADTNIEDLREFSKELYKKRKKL
Plasmodium falciparum protein kinase 6 (PK6, PF3D7_1337100), sequence (Q8IDW1 1-305): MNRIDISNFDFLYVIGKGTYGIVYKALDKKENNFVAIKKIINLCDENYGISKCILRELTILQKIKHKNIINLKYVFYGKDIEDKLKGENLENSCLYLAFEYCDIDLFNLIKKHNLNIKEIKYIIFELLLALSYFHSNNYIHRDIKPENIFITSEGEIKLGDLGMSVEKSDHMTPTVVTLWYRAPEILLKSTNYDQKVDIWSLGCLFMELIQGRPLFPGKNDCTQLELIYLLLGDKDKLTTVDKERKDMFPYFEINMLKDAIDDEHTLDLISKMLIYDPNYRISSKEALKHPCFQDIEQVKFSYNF
Calcium-dependent protein kinase 1 (Plasmodium falciparum (isolate 3D7)), sequence (P62344 whole entry, looked up): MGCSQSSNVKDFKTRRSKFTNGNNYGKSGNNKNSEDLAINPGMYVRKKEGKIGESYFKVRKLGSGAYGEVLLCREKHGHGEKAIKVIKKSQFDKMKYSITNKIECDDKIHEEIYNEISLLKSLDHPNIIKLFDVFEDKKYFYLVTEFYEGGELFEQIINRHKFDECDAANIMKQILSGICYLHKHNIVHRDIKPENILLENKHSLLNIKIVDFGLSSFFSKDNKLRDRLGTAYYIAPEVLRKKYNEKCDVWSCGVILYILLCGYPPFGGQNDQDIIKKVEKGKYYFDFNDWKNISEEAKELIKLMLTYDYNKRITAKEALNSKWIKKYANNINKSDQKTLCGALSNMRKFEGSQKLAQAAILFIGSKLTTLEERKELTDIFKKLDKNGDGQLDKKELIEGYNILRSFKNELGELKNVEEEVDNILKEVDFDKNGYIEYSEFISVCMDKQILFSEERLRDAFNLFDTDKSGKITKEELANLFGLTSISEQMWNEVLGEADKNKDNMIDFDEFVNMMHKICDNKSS
L-lactate dehydrogenase (Plasmodium falciparum (isolate CDC / Honduras)), sequence (Q27743 whole entry, looked up): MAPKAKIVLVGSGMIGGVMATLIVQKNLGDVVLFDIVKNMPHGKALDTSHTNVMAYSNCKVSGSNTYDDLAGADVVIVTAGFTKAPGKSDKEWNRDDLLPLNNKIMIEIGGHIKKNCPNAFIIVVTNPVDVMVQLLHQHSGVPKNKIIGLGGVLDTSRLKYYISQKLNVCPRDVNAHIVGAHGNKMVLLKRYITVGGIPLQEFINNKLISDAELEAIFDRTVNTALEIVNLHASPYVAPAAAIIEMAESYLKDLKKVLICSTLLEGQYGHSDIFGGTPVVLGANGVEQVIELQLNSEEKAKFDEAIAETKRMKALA

SMILES | growth inhibition [1] | inhibition [2] | inhibition [3] [%] | growth inhibition [4] | outcome [5] | outcome [6] | outcome [7] | outcome [8]
Cc1cc(N(CCN2CCCCC2)CCN2CCCCC2)nc(Nc2ccc(Cl)cc2)n1 | 79% (active) | 19% | -4 | 101% (active) | inactive | inactive | inactive | inactive
Cc1nc(-c2ccc(-c3ccc(NC(=O)Nc4ccc(I)c(OCCN(C)C)c4)cc3)c(C)c2)no1 | 92% (active) | 47% | 2 | 101% (active) | inactive | inactive | inactive | inactive
FC(F)(F)Oc1ccc(-c2cnc3ccc(NCc4ccncc4)nn23)cc1 | 54% (active) | 19% | -3 | 97% (active) | inactive | inactive | inactive | inactive
COc1ccc2nccc([C@@H](O)CN3CCC(NC(=O)c4cccc(-c5cc(C)no5)c4)CC3)c2c1 | 89% (active) | 19% | 1 | 93% (active) | inactive | inactive | inactive | inactive
COc1ccc2nccc([C@@H](O)CN3CCC(NC(=O)c4ccc(C5(C(F)(F)F)N=N5)cc4)CC3)c2c1 | 41% | 8% | -8 | 97% (active) | inactive | inactive | inactive | inactive
Fc1cccc(CNc2ncc(-c3ccsc3)c(-c3nccs3)n2)c1 | 85% (active) | 15% | 0 | 91% (active) | inactive | inactive | inactive | inactive
CC1CCCN(Cc2cc(Cl)cc(Cl)c2O)C1 (configuration not stated) | 77% (active) | 22% | 5 | 89% (active) | inactive | inactive | inactive | inactive
CCOc1cc(C)c(C2CCN(CCCCNC(=O)c3ccc(NC(=O)c4ccc(Cl)cc4)cc3)CC2)cc1C | 87% (active) | 10% | 1 | 100% (active) | inactive | inactive | inactive | inactive
CCNC(=O)c1ccc2c(c1)c(C)c(C)n2Cc1ccc(F)cc1 | 91% (active) | 25% | -1 | 93% (active) | inactive | inactive | inactive | inactive
CC(C)(C)c1ccc2nc(-c3ccc(C(=O)NCc4cccc(C(F)(F)F)c4)cc3)[nH]c2c1 | 26% | 9% | -1 | 98% (active) | inactive | inactive | inactive | inactive
CCCCNc1c(CC)c(C)c(C#N)c2nc3ccccc3n12 | 100% (active) | 3% | -5 | 100% (active) | inactive | inactive | inactive | inactive
Nc1ccc(-c2cc(Cl)cc(Cl)c2)cc1-c1cc2ccccc2[nH]1 | 97% (active) | -9% | 0 | 101% (active) | inactive | inactive | inactive | inactive
Cc1cccc(C(=O)Nc2ccnc(N(C)CCCN(C)Cc3cccc(C#N)c3)c2)c1 | 12% | 1% | -2 | 92% (active) | inactive | inactive | inactive | inactive
O=C(CCCCCNC(=O)c1ccc(O)c(-c2ccc(Cl)c(Cl)c2)c1)NCCc1ccc(Cl)c(Cl)c1 | 20% | 57% (active) | -6 | 97% (active) | inactive | inactive | inactive | inactive
O=C(Nc1ccc(-c2nc3ccc(NC(=O)c4ccc(Br)cc4)cc3[nH]2)cc1)c1ccc(Br)cc1 | 4% | 40% | 3 | 98% (active) | inactive | inactive | inactive | inactive
CCOc1cc(C)ccc1C1CCN(CCCCNC(=O)c2cnc(-c3ccc(C(F)(F)F)cc3)[nH]2)CC1 | 97% (active) | 16% | 2 | 95% (active) | inactive | inactive | inactive | inactive
COc1cc(NC(=O)c2nn(CCCN3CCC(N4CCCC4)CC3)cc2-c2ccc(Cl)c(Cl)c2)cc(OC)c1OC | 100% (active) | 76% (active) | -5 | 103% (active) | inactive | inactive | inactive | inactive
O=C(C=Cc1cccc(F)c1)NC1CCC(CCN2CCc3ccc(-c4cnccn4)cc3CC2)CC1 (configuration not stated) | 67% (active) | 51% (active) | -1 | 100% (active) | inactive | inactive | inactive | inactive
CC(C)CC(C)NC(=O)C1Cc2c([nH]c3cc(Cl)ccc23)C2(CCN(CCc3ccccc3)CC2)N1 (configuration not stated) | 65% (active) | 15% | -1 | 95% (active) | inactive | inactive | inactive | inactive
COc1ccc(CNCc2ccc(-c3cccc(-c4nc5ccccc5[nH]4)c3)cc2)cc1 | 85% (active) | 57% (active) | -3 | 101% (active) | inactive | inactive | inactive | inactive

SMILES | growth inhibition [1] | inhibition [2] | inhibition [3] [%] | growth inhibition [4] | outcome [5] | outcome [6] | outcome [7] | outcome [8]
Cc1cc2nc(-c3ccc(C(=O)NC4CCN(Cc5ccccc5)CC4)s3)[nH]c2cc1C | 82% (active) | 33% | 1 | 99% (active) | inactive | inactive | inactive | inactive
CCC(CC)OC(=O)C(C)c1cccc(C(=O)c2ccccc2)c1 (configuration not stated) | 0% | -8% | 6 | 93% (active) | inactive | inactive | inactive | inactive
Cc1nc2nc(N)nc(N)c2c(C)c1Cc1ccc(O)cc1 | 0% | 64% (active) | 1 | 94% (active) | inactive | inactive | inactive | inactive
N#Cc1ccc2c(c1)CCN(CCC1CCC(NC(=O)Nc3ccncc3)CC1)C2 (configuration not stated) | 3% | 6% | -4 | 85% (active) | inactive | inactive | inactive | inactive
Cc1ccc(CN2CCCN(Cc3cccc(NC(=O)c4ccc(-c5ccccc5)cc4)c3)CC2)cc1C | 19% | 43% | -4 | 84% (active) | inactive | inactive | inactive | inactive
O=C(NCc1cccc2ccccc12)c1ccc(CNC2CCN(Cc3ccccc3)CC2)cc1 | 88% (active) | 15% | 5 | 101% (active) | inactive | inactive | inactive | inactive
C=CCc1ccc(C[C@H](NC(=O)OC(C)(C)C)C(=O)OC)cc1 | 98% (active) | 77% (active) | 4 | 98% (active) | inactive | inactive | inactive | inactive
CN(C)CCCn1cncc1-c1ccc2ncnc(Nc3ccc(OCc4ccccc4)cc3)c2c1 | 101% (active) | 37% | 2 | 101% (active) | inactive | inactive | inactive | inactive
CCOC(=O)NCC(=O)Nc1cccc(-c2cccc(-c3nc4ccc(C(F)(F)F)cc4[nH]3)c2)c1 | 34% | 59% (active) | -2 | 91% (active) | inactive | inactive | inactive | inactive
CCc1cn2c3c(cc(C(=O)N[C@@H](Cc4ccccc4)[C@H](O)CNC4CCOCC4)cc13)N(C)S(=O)(=O)C2 | 98% (active) | 13% | -1 | 99% (active) | inactive | inactive | inactive | inactive
CC(C)(C)NCCN(Cc1ccc(-c2ccc(C(F)(F)F)cc2)cc1)C(=O)Cn1c(SCc2ccc(F)cc2)nc(=O)c2c1CCC2 | 84% (active) | 64% (active) | 0 | 97% (active) | inactive | inactive | inactive | inactive
O=C(NCc1ccc(Cl)c(Cl)c1)c1ccc(C2CCCN(Cc3ccc4nc[nH]c4c3)C2)cc1 (configuration not stated) | 83% (active) | 9% | 3 | 100% (active) | inactive | inactive | inactive | inactive
CCOc1c(CNCCCNc2nc3ccccc3[nH]2)cc(Br)cc1OC | 0% | 29% | 2 | 99% (active) | inactive | inactive | inactive | inactive
COC(=O)c1c(C#N)c(OC)cc(O)c1CSC[C@H](Nc1nc(-c2ccc([N+](=O)[O-])cc2)cs1)C(=O)NCCN1CCCCC1 | 88% (active) | 5% | -2 | 85% (active) | inactive | inactive | inactive | inactive
COc1ccc(Nc2ccnc3cc4ccccc4cc23)cc1 | 73% (active) | 32% | 3 | 101% (active) | inactive | inactive | inactive | inactive
O=S(=O)(NCCN1CCCC1)c1cccc(-c2cccc(CNCCc3cccs3)c2)c1 | 45% | 30% | 0 | 102% (active) | inactive | inactive | inactive | inactive
O=S(=O)(NCCN1CCCC1)c1cccc(-c2cccc(CNCc3ccsc3)c2)c1 | 55% (active) | 69% (active) | 6 | 101% (active) | inactive | inactive | inactive | inactive
CCCCCN1C(=O)N(c2ccc(Cl)c(Cl)c2)C(N(O)C(=O)Nc2ccc(Cl)c(Cl)c2)C1(C)C (configuration not stated) | 99% (active) | -2% | 6 | 94% (active) | inactive | inactive | inactive | inactive
O=c1cc(NCC2(CNCc3cn(Cc4ccccc4)c4ccccc34)CCCCC2)[nH]c2ccccc12 | 56% (active) | 27% | 1 | 100% (active) | inactive | inactive | inactive | inactive
